{"source": "PubChem BioAssay (NCI)", "note": "Values joined by “and” are separate entries in the source; they are usually repeats but may differ in a detail not shown here. Equal entries are not always repeated. Compounds without any hit were thinned out: in the full panel of roughly 83,000, 20% have a hit.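 96-well plates, one dose, 48 hours. Percent growth reported; active if below 10.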 Active and inactive are the calls of the source. Where a SMILES comes first, the peptide text is derived from it. [ ]: non-standard residue; d: D form. ξ: configuration not given here. ξV = CC(C)C(N)C(=O)O", "data": [{"system": "PC-3 prostate", "test": "NCI-60 one-dose screen, 48 h (100 = growth as untreated, 0 = no growth, -100 = all killed)", "conditions": "0.0025 µM", "experimental": "(§1) Growth inhibition of the PC-3 human tumor cell line is measured as a screen for anti-cancer activity. Cells are grown in 96 well plates and exposed to the test compound for 48 hours. Compounds are tested at a single concentration, which is 10^-5 M for most compounds. The reported endpoint is percent growth (GI% or GIPRCNT), where numbers from 0 - 100% represent growth inhibition, and numbers from -100% - 0 represent cell death. For example, a value of 40 represents 60% growth inhibition. A value of 0 means no net growth occurred over the course of the experiment. A value of -40 indicates 40% of cells at the beginning of the experiment died by the end of the experiment. A value of -100 means all cells are dead at the end of the experiment.\n(§2) NCI-60 Human Tumor Cell Lines Screen was performed using the standard one-dose NCI protocol, which is described in more detail at https://dtp.cancer.gov/discovery_development/nci-60/default.htm.\n(§3) Compounds with GIPRCNT values below 10 were considered active. Activity score was based on GIPRCNT using the following formula: […]\n(§4) Score is 0 for GIPRCNT values of 100 or above, 50 for GIPRCNT values of 0, and 100 for GIPRCNT values of -100.", "values": [{"smiles": "COc1cccc2c1C(=O)c1c(O)c3c(c(O)c1C2=O)C[C@@](O)(C(=O)CO)C[C@@H]3OC1CC(N)C(O)C(C)O1", "note": "(stereo not given in full)", "growth": "100% (inactive)"}]}, {"system": "PC-3 prostate", "test": "NCI-60 one-dose screen, 48 h (100 = growth as untreated, 0 = no growth, -100 = all killed)", "conditions": "1 µM", "experimental": "as §1, §2, §3, §4", "values": [{"smiles": "COc1cccc2c1C(=O)c1c(O)c3c(c(O)c1C2=O)C[C@@](O)(C(=O)CO)C[C@@H]3OC1CC(N)C(O)C(C)O1", "note": "(stereo not given in full)", "growth": "54.7% (inactive)"}]}, {"system": "PC-3 prostate", "test": "NCI-60 one-dose screen, 48 h (100 = growth as untreated, 0 = no growth, -100 = all killed)", "conditions": "10 µM", "experimental": "as §1, §2, §3, §4", "values": [{"smiles": "CN(C)C(=S)SC(=S)N(C)C", "growth": "93.1% (inactive) and 89.6% (inactive)"}, {"smiles": "CC(=O)OCC(OC(C)=O)C(OC(C)=O)C(OC(C)=O)C(OC(C)=O)C(/C=N/Nc1ccccc1)=N/Nc1ccccc1", "note": "(stereo not given)", "growth": "55.9% (inactive)"}, {"smiles": "COC(=O)C1=COC(C)C2C[n+]3ccc4c([nH]c5ccccc54)c3CC12", "note": "(stereo not given)", "growth": "92% (inactive) and 75.7% (inactive)"}, {"smiles": "OCC1OC(n2cnc3c(=S)nc[nH]c32)C(O)C1O", "note": "(stereo not given)", "growth": "89.1% (inactive) and 73.1% (inactive)"}, {"smiles": "CCCCCCCCCCCCSC(=NC)NC", "growth": "42% (inactive) and 67.3% (inactive)"}, {"smiles": "CCCCCC(C)c1ccc(O)c(C)c1", "note": "(stereo not given)", "growth": "103% (inactive)"}, {"smiles": "CCCC1CCC(=C2C(=O)CCC2=O)O1", "note": "(stereo not given)", "growth": "95.1% (inactive) and 103% (inactive)"}, {"smiles": "CS(=O)(=O)OC1CC(n2ccc(=O)[nH]c2=O)OC1COC(c1ccccc1)(c1ccccc1)c1ccccc1", "note": "(stereo not given)", "growth": "91.3% (inactive)"}, {"smiles": "COc1cccc2c1C(=O)c1c(O)c3c(c(O)c1C2=O)C[C@@](O)(C(=O)CO)C[C@@H]3OC1CC(N)C(O)C(C)O1", "note": "(stereo not given in full)", "growth": "1.27% (active)"}, {"smiles": "CO[C@H](C(=O)[C@@H](O)[C@@H](C)O)[C@@H]1Cc2cc3cc(OC4CC(OC5CC(O)C(O)C(C)O5)C(O)C(C)O4)c(C)c(O)c3c(O)c2C(=O)[C@H]1OC1CC(OC2CC(OC3CC(C)(O)C(O)C(C)O3)C(O)C(C)O2)C(O)C(C)O1", "note": "(stereo not given in full)", "growth": "10.5% (inactive)"}, {"smiles": "Nc1c2ccccc2nc2ccccc12", "growth": "23.7% (inactive) and 9.05% (active) and 41.1% (inactive)"}, {"smiles": "CCCCCCCCCCSC(=N)N", "growth": "59% (inactive)"}, {"smiles": "O=[N+]([O-])C1=C(c2ccccc2)SC=C(c2ccccc2)S1", "growth": "62% (inactive)"}, {"smiles": "NNc1c2ccccc2nc2ccccc12", "growth": "50.7% (inactive)"}, {"smiles": "Nc1ccc2cc3ccc(N)cc3nc2c1", "growth": "94.5% (inactive) and 14.4% (inactive)"}, {"smiles": "O=C1NC(=O)c2cc([N+](=O)[O-])ccc21", "growth": "101% (inactive)"}, {"smiles": "Nc1nc(=S)c2ncn(C3OC(CO)C(O)C3O)c2[nH]1", "note": "(stereo not given)", "growth": "33.4% (inactive)"}, {"smiles": "Clc1cc(Cl)c(Cl)nn1", "growth": "80.9% (inactive)"}, {"smiles": "NC1=C(Cl)C(=O)c2ccccc2C1=O", "growth": "53% (inactive)"}, {"smiles": "CSC1SCC2C(=O)N(C)C(C(C)C)C(=O)OCC(NC(=O)c3cnc4ccccc4n3)C(=O)NC(C)C(=O)N(C)C1C(=O)N(C)C(C(C)C)C(=O)OCC(NC(=O)c1cnc3ccccc3n1)C(=O)NC(C)C(=O)N2C", "note": "(stereo not given)", "growth": "-12.7% (active)"}, {"smiles": "Clc1ccc(/C=C/c2ccccn2)c(Cl)c1", "growth": "85.9% (inactive)"}, {"smiles": "CCCCCCCCCCCC[N+](C)(C)Cc1ccccc1", "growth": "-18.7% (active)"}, {"smiles": "CC1=CC(C)=Nc2ccc(Cl)cc2N1", "growth": "91.9% (inactive)"}, {"smiles": "CC(C)C(NC(=O)CN)C(=O)O", "note": "(stereo not given) (H-Gly-[ξV]-OH)", "growth": "92.6% (inactive) and 88.6% (inactive)"}, {"smiles": "O=C(/C=C/c1ccccn1)c1ccccc1", "growth": "69.3% (inactive)"}, {"smiles": "O=C(C(=Cc1ccccc1)C(=O)c1ccccc1)c1ccccc1", "growth": "48.3% (inactive) and 77.7% (inactive)"}, {"smiles": "CC[N+](CC)=c1ccc2nc3c(cc(N)c4ccccc43)oc-2c1", "growth": "-48.8% (active)"}, {"smiles": "Cc1cc(O)c(C(C)C)cc1Cl", "growth": "101% (inactive)"}, {"smiles": "O=C1C=C(O)c2ccccc2C1=O.[Ag]", "growth": "78.7% (inactive)"}, {"smiles": "OCC(O)C(O)C(O)C(/C=N/Nc1ccccc1)=N/Nc1ccccc1", "note": "(stereo not given)", "growth": "72.6% (inactive)"}, {"smiles": "NC(=O)SCC(=O)NNc1ccccc1", "growth": "85.7% (inactive)"}, {"smiles": "OC(CN1CCCC2CCCCC21)c1cc2ccccc2c2ccccc12", "note": "(stereo not given)", "growth": "38.5% (inactive)"}, {"smiles": "O=C(/C=C/c1cccnc1)c1ccccc1", "growth": "88.1% (inactive)"}, {"smiles": "CCN(CC)c1ccc(NC(C(=O)c2ccccc2)c2ccccc2)cc1", "note": "(stereo not given)", "growth": "83.7% (inactive)"}, {"smiles": "O=c1ccn(C2CC(O)C(COC(c3ccccc3)(c3ccccc3)c3ccccc3)O2)c(=O)[nH]1", "note": "(stereo not given)", "growth": "59.5% (inactive)"}, {"smiles": "COc1ccc(CC(=O)c2ccc(O)cc2O)cc1", "growth": "109% (inactive)"}, {"smiles": "O=C(O)COc1ccc(OCC(=O)O)cc1", "growth": "31% (inactive)"}]}, {"system": "PC-3 prostate", "test": "NCI-60 one-dose screen, 48 h (100 = growth as untreated, 0 = no growth, -100 = all killed)", "conditions": "100 µM", "experimental": "as §1, §2, §3, §4", "values": [{"smiles": "O=c1ccn(C2CC(O)C(COC(c3ccccc3)(c3ccccc3)c3ccccc3)O2)c(=O)[nH]1", "note": "(stereo not given)", "growth": "15% (inactive)"}]}]}
